Screening results: PubChem, National Center for Advancing Translational Sciences (NCATS)
IL1B secr inh – inflammasome signaling inhibition, IL-1 beta readout; THP-1 LPS/ATP IL-1B secretion, AlphaLISA, 16 h; hits give low values; activity change, % at 57.5 µM; 360,000 compounds, 4.7% hits; in the data active means activity change below about -50%; inconclusive means mostly about -30% to -49%; further: on the % scale 0 is the no-effect control and ±100 the full control effect
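THP-1 cells pretreated 1 hr with compounds (up to 57.5 uM final), then stimulated with LPS (250 ng/mL final) plus ATP (1.25 mM final); secreted IL-1B measured by AlphaLISA after 16 hr, decreased signal indicating inhibition.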
HepG2 viability – counter-screen for TGF-b inhibitors: cytotoxicity in HepG2 cells | 410,000 compounds, 0.76% hits | HepG2 CAGA-GFP viability, ATP luminescence, 18 h | Potency, µM (series often up to 46.1 µM), for the others: at the top dose activity change, negative = cytotoxicity, usual class: cytotoxic; further: potency means the concentration at half of the fitted maximal effect
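HepG2 CAGA-GFP cells (1000/well, DMEM with 1% FBS) received compound, then TGF-beta at 500 pg/mL final, and were incubated 18 hours at 37 degrees C. Viability was read by CellTiter-Glo luminescence. Media-only wells were set as complete cell-killing and DMSO as no toxicity.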
TGFb SMAD3 inh – inhibitors of TGF-b signaling; HepG2 CAGA-GFP TGF-b/SMAD3 reporter, GFP fluorescence, 18 h; TGF-beta stimulated, 500 pg/mL final; Potency, µM (doses to about 46.1 µM), inactives show top-dose activity, negative = inhibition, usual class: inhibitors; 410,000 compounds, 1.2% hits; further: potency means the concentration at half of the fitted maximal effect; on the % scale 0 is the no-effect control and ±100 the full control effect; nearly all actives have a fitted effect of over 65% in size
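Smad-responsive CAGA-GFP expression was quantified in HEPG2 cells exposed to compounds and 500 pg/mL final TGF-beta for 18 h at 37 degrees C; unstimulated wells defined full inhibition.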
HT1080 IDH1KD tx – toxicity to HT-1080 IDH1 knockdown cells (counter line) | HT-1080 IDH1 knockdown viability, ATP luminescence, 48 h | Potency, µM (titrated, usually from 46.1 µM), for the others: at the highest dose activity, negative = toxicity, actives largely listed as cytotoxic | 360,000 compounds, 2% hits | AID 686971;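 further: potency means the concentration at half of the fitted maximal effect; 0% = DMSO wells and -100% = cell-free medium wells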
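CellTiter-Glo luminescence after 48 h compound exposure at 37 degrees C of IDH1-knockdown HT-1080 cells in 5% FBS RPMI. %Activity scaled between DMSO wells and cell-free media wells, with curves fitted and assigned curve classes.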
Giardia kill – kills Giardia lamblia | Giardia lamblia trophozoite viability | activity change, % at 7.66 µM, hits read low | 340,000 compounds, 0.15% hits; in the data active means activity change below about -80%; inconclusive means between about -30% and that limit;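 further: parasites exposed to compound for two days anaerobically before the ATP read; on the % scale 0 is the no-effect control and ±100 the full control effect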
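Luminescent ATP signal served as the viability read-out, measured 15-30 min after adding ATP detection reagent to trophozoites that had been incubated with compounds for 48 hrs at 37 deg C anaerobically at 100 cells/well.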
HT1080NT lethal – kills 2HG-producing HT-1080-NT fibrosarcoma cells | HT-1080-NT fibrosarcoma viability, CellTiter-Glo ATP luminescence, 48 h | Potency, µM (titrated, usually from 46.1 µM), for the others: at the highest dose activity, negative = less viability, actives largely listed as cytotoxic | 360,000 compounds, 1.6% hits | AID 686970;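 further: NT is the 2HG producing partner of a matched IDH1 knockdown line; potency means the concentration at half of the fitted maximal effect; 0% = DMSO-treated cells and -100% = media-only wells without cells; nearly all actives have a fitted effect of over 55% in size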
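Viability by CellTiter-Glo luminescence after 48 h compound exposure at 37C of HT-1080-NT cells (750/well, RPMI, 5% FBS). % activity scaled between DMSO wells and medium-only wells, then curve-fitted and categorized by curve class.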
Starred values were filed as active, the others as inactive. An excerpt weighted towards active compounds, which were near 6.5% of everything screened. Unless noted, the call rests on the fitted dose curve; in most records, active means well fitted curve in the direction sought with a large enough effect; inconclusive means small, poorly fitted or top-dose-only effect, or another doubt; inactive means no such curve, though single readings can be large; an effect the other way counts as inactive or inconclusive.

How did CN(c1nc(-c2ccc(Br)cc2)cs1)C1CCS(=O)(=O)C1 (stereo unspecified) do in these assays?
IL1B secr inh: -77*; HepG2 viability: -14%; TGFb SMAD3 inh: -12%; HT1080 IDH1KD tx: 2%; Giardia kill: 3; HT1080NT lethal: -1%

How did CCOc1ccccc1NC(=O)Cn1nnc(C(=O)NCc2ccc3c(c2)OCO3)c1N do in these assays?
IL1B secr inh: 30; HepG2 viability: 3%; TGFb SMAD3 inh: 0%; HT1080 IDH1KD tx: 12µM*; Giardia kill: -2; HT1080NT lethal: inconclusive

How did CCOCc1nnc(NC(=O)c2cc(OC)c(OC)c(OC)c2)s1 do in these assays?
IL1B secr inh: -8; HepG2 viability: 1%; TGFb SMAD3 inh: 29%; HT1080 IDH1KD tx: 0%; Giardia kill: -13; HT1080NT lethal: -1%

How did Cc1ccc2nsnc2c1S(=O)(=O)N1CCN(CCc2ccccc2)CC1 do in these assays?
IL1B secr inh: -4; HepG2 viability: -29%; TGFb SMAD3 inh: -11%; HT1080 IDH1KD tx: -2%; Giardia kill: -1; HT1080NT lethal: -4%

How did O=c1cc(CSc2ccccc2)[nH]c2ccccc12 do in these assays?
IL1B secr inh: 15; HepG2 viability: -3%; TGFb SMAD3 inh: -20%; HT1080 IDH1KD tx: 7%; Giardia kill: -10; HT1080NT lethal: -1%

How did CCCCCCn1c(=O)n2n(c1=O)C[C@]1(OC(=O)NCC3CCCCC3)CN(S(=O)(=O)c3ccc(C)cc3)C[C@]1(O)C2 do in these assays?
IL1B secr inh: inconclusive; HepG2 viability: -52%; TGFb SMAD3 inh: inconclusive; HT1080 IDH1KD tx: inconclusive; HT1080NT lethal: inconclusive

How did O=C(/C(=C/O)N=Nc1ccc(Cl)cc1)c1ccncc1 do in these assays?
IL1B secr inh: -7; HepG2 viability: -100%; TGFb SMAD3 inh: inconclusive; HT1080 IDH1KD tx: 21µM*; Giardia kill: 3; HT1080NT lethal: inconclusive

How did N#CC1(C#N)CC(C=O)=C(N)C1(C#N)CC(=O)C12CC3CC(CC(C3)C1)C2 (stereo unspecified) do in these assays?
IL1B secr inh: -102*; HepG2 viability: -65%; TGFb SMAD3 inh: inconclusive; HT1080 IDH1KD tx: inconclusive; Giardia kill: -3; HT1080NT lethal: inconclusive

How did O=C(O)c1ccc(Cn2cc(/C=C\[N+](=O)[O-])c3ccccc32)o1 do in these assays?
IL1B secr inh: 12; HepG2 viability: 12%; TGFb SMAD3 inh: 7%; HT1080 IDH1KD tx: -2%; Giardia kill: 2; HT1080NT lethal: 0%

How did CCOC(=O)C1=CN(Cc2cccc(F)c2)S(=O)(=O)NC1c1ccc(F)c(Cl)c1 (stereo unspecified) do in these assays?
IL1B secr inh: 0; HepG2 viability: -48%; TGFb SMAD3 inh: 16µM*; HT1080 IDH1KD tx: inconclusive; Giardia kill: -5; HT1080NT lethal: 26µM*

Results for Cc1[nH]c2ccccc2c1CN1CCN(c2ccccn2)CC1 ?
HepG2 viability: -30%; TGFb SMAD3 inh: 0%; HT1080 IDH1KD tx: 1%; Giardia kill: 12; HT1080NT lethal: 7%

What do the screens show for `NC1=NC2(CCC(c3ccccc3)CC2)n2c(nc3ccccc32)N1` (stereo unspecified)?
IL1B secr inh: -54*; HepG2 viability: -31%; TGFb SMAD3 inh: inconclusive; HT1080 IDH1KD tx: inconclusive; Giardia kill: 2; HT1080NT lethal: 21µM*

What do the screens show for `CC(C)C(=O)NNC(=O)c1c(O)c2ccccc2[nH]c1=O`?
IL1B secr inh: 0; HepG2 viability: -17%; TGFb SMAD3 inh: -5%; HT1080 IDH1KD tx: 2%; Giardia kill: 19; HT1080NT lethal: -4%

How did Cc1cc(C)c(CN2CCC(n3nccc3NC(=O)C3CCCC3)CC2)cc1C do in these assays?
IL1B secr inh: -18; HepG2 viability: -3%; TGFb SMAD3 inh: inconclusive; HT1080 IDH1KD tx: -3%; Giardia kill: -18; HT1080NT lethal: -10%

How did FC(F)(F)c1cccc(NC(=S)NCc2ccc(Cl)cc2)c1 do in these assays?
IL1B secr inh: -155*; HepG2 viability: 16µM*; TGFb SMAD3 inh: 10µM*; HT1080 IDH1KD tx: inconclusive; Giardia kill: -9; HT1080NT lethal: inconclusive

How did COc1ccc(NC(=O)c2cccc(Oc3ccc([N+](=O)[O-])cc3Cl)c2)cc1 do in these assays?
IL1B secr inh: 39; HepG2 viability: 3%; TGFb SMAD3 inh: inconclusive; HT1080 IDH1KD tx: inconclusive; Giardia kill: 7; HT1080NT lethal: inconclusive

What do the screens show for `CCCCn1c(Oc2cccc(C(=O)OC)c2)nc2c1c(=O)n(C)c(=O)n2C`?
HepG2 viability: -52%; TGFb SMAD3 inh: -9%

How did c1ccc(N/N=C(\Cc2nc3ccccc3[nH]2)c2ccccc2)cc1 do in these assays?
IL1B secr inh: -68*; HepG2 viability: -8%; TGFb SMAD3 inh: -46%; HT1080 IDH1KD tx: -23%; Giardia kill: 6; HT1080NT lethal: -4%

Results for CCC1(C)Cc2c(sc3nnn(CC(=O)Nc4ccc(C)cc4)c(=O)c23)CO1 (stereo unspecified) ?
IL1B secr inh: 14; HepG2 viability: -15%; TGFb SMAD3 inh: inconclusive; HT1080 IDH1KD tx: 3%; Giardia kill: 9; HT1080NT lethal: -1%

Results for CN(CCc1ccccn1)C(=O)CCC1CCCN(C(=O)c2c(F)ccc(F)c2F)C1 (stereo unspecified) ?
IL1B secr inh: 4; HepG2 viability: -1%; TGFb SMAD3 inh: -20%; HT1080 IDH1KD tx: 1%; Giardia kill: 3; HT1080NT lethal: 0%

How did CCC(=O)NC(c1ccc(C)cc1)c1cc(Cl)c2cccnc2c1O (stereo unspecified) do in these assays?
HepG2 viability: 2%; TGFb SMAD3 inh: inconclusive; Giardia kill: -18

How did O=C(CCCc1cccs1)Nc1nc2c(s1)CCCC2 do in these assays?
IL1B secr inh: -7; HepG2 viability: 4%; TGFb SMAD3 inh: 5%; HT1080 IDH1KD tx: -14%; Giardia kill: -21; HT1080NT lethal: 0%

Results for CC(C)(O)C#Cc1ccc(C(=O)Nc2ccc3c(c2)OCO3)s1 ?
IL1B secr inh: -52*; HepG2 viability: -3%; TGFb SMAD3 inh: 0%; HT1080 IDH1KD tx: 7.3µM*; Giardia kill: -13; HT1080NT lethal: inconclusive

Results for N=C(N)SCc1ccccc1Cl ?
IL1B secr inh: -80*; HepG2 viability: -4%; TGFb SMAD3 inh: -17%; HT1080 IDH1KD tx: 15%; Giardia kill: -16; HT1080NT lethal: 0%
